PubChem BioAssay (Tox21)
Values joined by “and” are separate entries in the source; they are usually repeats but may differ in a detail not shown here. Equal entries are not always repeated. Results filed as inconclusive are left out. Active and inactive are the calls of the source. Unless noted, calls come from the whole dose curve; as a rule, active = well fitted curve in the direction sought with a large enough effect in the repeat runs; inconclusive = weak or mixed curves; inactive = no such curve, though single readings can be large; an effect the other way counts as inactive or inconclusive.

What was measured:
[1] = qHTS assay to identify small molecule agonists of the androgen receptor (AR) signaling pathway in the presence of an antagonist - cell viability counter screen (AID 1259379); note: nearly all actives have a fitted effect of over 25% in size; note: potency is the fitted concentration of half-maximal effect
Outline: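 Cytotoxicity is assessed by CellTiter-Fluor in MDA-kb2 cells carrying an MMTV-driven luciferase reporter. Cells receive 3.0uM nilutamide plus compounds at 15 concentrations and incubate 16 hr at 37C without CO2 before fluorescence reading.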

[2] = qHTS assay to identify small molecule agonists of the estrogen receptor beta (ER-beta) signaling pathway - cell viability counter screen (AID 1259380); note: nearly all actives have a fitted effect of over 30% in size; note: potency is the fitted concentration of half-maximal effect
Outline: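 Cytotoxicity is measured in parallel with the reporter screen: after 16 hr compound exposure at 37C and a 2 hr LiveBLAzer step, CellTiter-Glo is added to the same ER-beta-UAS-bla HEK293T wells and luminescence read after 30 min.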

[3] = qHTS assay to identify small molecule agonists of the estrogen receptor alpha (ER-alpha) signaling pathway in the presence of an antagonist - cell viability counter screen (AID 1259386);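 note: cells exposed to compounds for 22 h at 37 °C before the viability read; nearly all actives have a fitted effect of over 30% in size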; note: potency is the fitted concentration of half-maximal effect
Outline: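 Cytotoxicity was measured in parallel with the ERE-luciferase agonist screen, in the same wells. The cells were VM7Luc4E2, which endogenously express ER-alpha, and treatment was with compounds plus 10.0nM ICI-182,780 for 22hr.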

[4] = target: Progesterone receptor (Homo sapiens) (UniProt P06401); assay: qHTS assay to identify small molecule agonists of the progesterone receptor (PR) signaling pathway (AID 1346784; calls by dose curve; note: nearly all actives have a fitted effect of over 30% in size)
Outline: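 Fluorescence from LiveBLAzer B/G FRET substrate cleavage (2 hr, RT) reported PR activation in PR-UAS-bla HEK 293T cells treated 16 hr at 37C/5% CO2 with compounds; medium contained 2% charcoal-stripped FBS.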

[5] = target: Progesterone receptor (Homo sapiens) (UniProt P06401); assay: qHTS assay to identify small molecule antagonists of the progesterone receptor (PR) signaling pathway (AID 1346795; active = well fitted inhibition curve with a large enough effect in the signal ratio in the repeat runs, not every such curve was filed as active; the % refers to the signal ratio; note: potency is the fitted concentration of half-maximal effect)
Outline: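 Fluorescence intensity measured 2 hr after adding beta-lactamase FRET substrate to PR-UAS-bla HEK293T cells that had been co-treated 16 hr with compound and 1 nM R5020 (final concentration) in 2% charcoal-stripped FBS.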

[6] = qHTS assay to identify small molecule antagonists of the progesterone receptor (PR) signaling pathway - cell viability counter screen (AID 1346798); note: nearly all actives have a fitted effect of over 50% in size; note: potency is the fitted concentration of half-maximal effect
Outline: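 CellTiter-Glo luminescence; PR-UAS-bla HEK293T, 3,000 cells/well; compound + R5020, 16 hr, 37C/5% CO2; 30 min RT before read.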

[7] = qHTS assay to identify small molecule agonists of the progesterone receptor (PR) signaling pathway - cell viability counter screen (AID 1346799; calls by dose curve; note: nearly all actives have a fitted effect of over 45% in size; note: potency is the fitted concentration of half-maximal effect)
Outline: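 In parallel with the beta-lactamase readout, cytotoxicity toward PR-UAS-bla HEK293T cells was measured by CellTiter-Glo luminescence following 16 hr compound incubation in 2% charcoal-stripped FBS medium.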

[8] = qHTS assay to identify small molecule antagonists of the TGF-beta/Smad signaling pathway - cell viability counter screen (AID 1346824); note: nearly all actives have a fitted effect of over 50% in size; note: potency is the fitted concentration of half-maximal effect
Outline: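 SBE-bla HEK 293T cells were plated overnight at 37 C, then given compounds in DMSO plus TGF-beta1 (added as 0.25 ng/mL solution) for 5 hr. After the bla read, CellTiter-Glo was added to the same wells and luminescence read after 30 min at room temperature.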

[9] = qHTS assay to identify small molecule agonists of the TGF-beta/Smad signaling pathway - cell viability counter screen (AID 1346829); note: nearly all actives have a fitted effect of over 45% in size; note: potency is the fitted concentration of half-maximal effect
Outline: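 Here the cytotoxicity of library compounds is measured in SBE-bla HEK 293T cells treated for 5 hr, using CellTiter-Glo added to wells already read for the beta-lactamase reporter.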

[10] = target: Thyrotropin-releasing hormone receptor (Homo sapiens) (UniProt P34981); assay: qHTS assay to identify small molecule antagonists of the thyrotropin-releasing hormone receptor (TRHR) signaling pathway (AID 1346877; active = well fitted inhibition curve with a large enough effect in the repeat runs, not every such curve was filed as active; note: series mostly up to about 51 µM)
Outline: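 Antagonism is measured as suppression of the calcium response to 1 nM TRH in TRHR-HEK293 cells that have been dye-loaded for 2 h at 37 °C after overnight plating. Each compound is tested at 15 concentrations in triplicate.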

[11] = target: Thyrotropin-releasing hormone receptor (Homo sapiens) (UniProt P34981); assay: qHTS assay to identify small molecule agonists of the thyrotropin-releasing hormone receptor (TRHR) signaling pathway (AID 1346891; calls by dose curve;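 note: HEK293 cells expressing TRHR with calcium dye readout; series mostly up to about 58 µM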)
Outline: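 Compounds were tested as agonists at 15 concentrations, in triplicate, on TRHR-Hek293 cells; calcium-sensitive dye fluorescence was recorded for 3 min following addition.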

[12] = Human pregnane X receptor (PXR) small molecule agonists, qHTS cell viability counter screen (AID 1346977); note: nearly all actives have a fitted effect of over 50% in size; note: potency is the fitted concentration of half-maximal effect
Outline: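 Viability counter screen: CellTiter-Fluor signal in PXR-Luc HepG2 cells, 24hr compound exposure, 37C, 5% CO2.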

[13] = target: Androgen receptor (Homo sapiens) (UniProt P10275); assay: qHTS assay to identify small molecule agonists of the androgen receptor (AR) signaling pathway in the presence of an antagonist (AID 1259381; calls by dose curve; note: nearly all actives have a fitted effect of over 15% in size)
Outline: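 Agonist-mode confirmation screen: human MDA-kb2 cells stably expressing luciferase under an MMTV promoter bearing AR and GR response elements, co-treated with 3.0uM nilutamide (final). Luminescence measured after 16hr compound incubation.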

[14] = qHTS assay to identify small molecule antagonists of the estrogen receptor beta (ER-beta) signaling pathway - cell viability counter screen (AID 1259382); note: nearly all actives have a fitted effect of over 55% in size; note: potency is the fitted concentration of half-maximal effect
Outline: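 Cytotoxicity counter screen multiplexed with the beta-lactamase antagonist assay: GripTite HEK293T ER-beta-bla cells were treated 16 hr with test chemicals in the presence of 1nM 17-beta-estradiol, and viability was measured by CellTiter-Glo.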

[15] = target: Estrogen receptor (Homo sapiens) (UniProt P03372); assay: qHTS assay to identify small molecule agonists of the estrogen receptor alpha (ER-alpha) signaling pathway in the presence of an antagonist (AID 1259383; calls by dose curve; note: top concentration of the series differs between compounds; nearly all actives have a fitted effect of over 15% in size)
Outline: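 Agonist-mode confirmation in the presence of the ER antagonist ICI-182,780 at 10.0nM final. Breast-derived VM7Luc4E2 reporter cells were exposed to compounds for 22hr, and ERE-driven luciferase was quantified by luminescence.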

[16] = qHTS assay to identify small molecule agonists or antagonists of the thyroid stimulating hormone receptor (TSHR) signaling pathway - wild type cell line counter screen (AID 1259384; calls by dose curve)
Outline: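 Wild-type HEK293 cells were plated 18 h at 37 C/5% CO2, pin-dosed with compound plus Ro20-1724 medium, held 30 min at room temperature, then given cAMP-d2 and anti-cAMP-cryptate; fluorescence was read after 1 h. Fifteen concentrations, triplicate.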

[17] = target: Thyrotropin receptor (Homo sapiens) (UniProt P16473); assay: qHTS assay to identify small molecule antagonists of the thyroid stimulating hormone receptor (TSHR) signaling pathway (AID 1259385; calls by dose curve; note: nearly all actives have a fitted effect of over 20% in size; note: potency is the fitted concentration of half-maximal effect)
Outline: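 TSHR-HEK293 cells were plated and held 18 h at 37C/5% CO2, then given compound plus Ro20-1724 and stimulated with TSH at 1.5 ng/mL final. After 30 min at room temperature, cAMP was detected with cAMP-d2/anti-cAMP-cryptate (1 h) by fluorescence.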

[18] = qHTS assay to identify small molecule agonists of the TGF-beta/Smad signaling pathway (AID 1346859; active = well fitted activation curve with a large enough effect in the signal ratio in the repeat runs, not every such curve was filed as active; the % refers to the signal ratio; note: series mostly up to about 77 µM)
Outline: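 After overnight seeding, SBE-bla HEK 293T cells are dosed with compounds in DMSO and kept 5 hr at 37 C, 5% CO2. LiveBLAzer-type FRET substrate is then applied for 2 hr at room temperature.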

Measured: Potency

Thyrotropin-releasing hormone receptor (Homo sapiens), sequence (P34981 whole entry, looked up): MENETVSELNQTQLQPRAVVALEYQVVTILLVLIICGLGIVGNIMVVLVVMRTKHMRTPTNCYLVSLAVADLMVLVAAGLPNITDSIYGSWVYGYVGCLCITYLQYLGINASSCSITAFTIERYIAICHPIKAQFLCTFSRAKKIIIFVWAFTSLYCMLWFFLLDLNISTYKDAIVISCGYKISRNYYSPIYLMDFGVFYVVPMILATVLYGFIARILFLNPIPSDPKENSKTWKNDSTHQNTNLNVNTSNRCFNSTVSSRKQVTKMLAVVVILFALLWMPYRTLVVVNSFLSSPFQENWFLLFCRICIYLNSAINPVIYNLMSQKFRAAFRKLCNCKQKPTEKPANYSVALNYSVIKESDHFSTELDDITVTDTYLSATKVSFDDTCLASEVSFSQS
Thyrotropin receptor (Homo sapiens), sequence (P16473 whole entry, looked up): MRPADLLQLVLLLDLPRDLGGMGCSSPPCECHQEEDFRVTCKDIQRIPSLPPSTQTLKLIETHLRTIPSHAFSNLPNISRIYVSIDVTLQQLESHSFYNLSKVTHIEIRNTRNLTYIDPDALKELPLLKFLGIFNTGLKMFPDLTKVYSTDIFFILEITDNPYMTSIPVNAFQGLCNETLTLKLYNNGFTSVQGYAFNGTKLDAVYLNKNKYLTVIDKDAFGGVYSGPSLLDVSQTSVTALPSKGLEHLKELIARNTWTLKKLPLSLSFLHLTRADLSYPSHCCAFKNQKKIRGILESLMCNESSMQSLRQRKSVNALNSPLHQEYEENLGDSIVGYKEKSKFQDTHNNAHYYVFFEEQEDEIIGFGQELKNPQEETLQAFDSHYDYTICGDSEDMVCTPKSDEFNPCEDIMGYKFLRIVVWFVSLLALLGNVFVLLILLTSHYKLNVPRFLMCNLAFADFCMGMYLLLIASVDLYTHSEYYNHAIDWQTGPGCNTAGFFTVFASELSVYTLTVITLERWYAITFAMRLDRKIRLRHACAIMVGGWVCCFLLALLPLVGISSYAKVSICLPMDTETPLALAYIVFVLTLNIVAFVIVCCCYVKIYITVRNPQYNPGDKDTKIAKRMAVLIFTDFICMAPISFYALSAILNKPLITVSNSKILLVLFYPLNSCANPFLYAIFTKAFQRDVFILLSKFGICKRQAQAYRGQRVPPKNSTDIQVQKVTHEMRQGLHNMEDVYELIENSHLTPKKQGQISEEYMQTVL
Androgen receptor (Homo sapiens), sequence (P10275 whole entry, looked up): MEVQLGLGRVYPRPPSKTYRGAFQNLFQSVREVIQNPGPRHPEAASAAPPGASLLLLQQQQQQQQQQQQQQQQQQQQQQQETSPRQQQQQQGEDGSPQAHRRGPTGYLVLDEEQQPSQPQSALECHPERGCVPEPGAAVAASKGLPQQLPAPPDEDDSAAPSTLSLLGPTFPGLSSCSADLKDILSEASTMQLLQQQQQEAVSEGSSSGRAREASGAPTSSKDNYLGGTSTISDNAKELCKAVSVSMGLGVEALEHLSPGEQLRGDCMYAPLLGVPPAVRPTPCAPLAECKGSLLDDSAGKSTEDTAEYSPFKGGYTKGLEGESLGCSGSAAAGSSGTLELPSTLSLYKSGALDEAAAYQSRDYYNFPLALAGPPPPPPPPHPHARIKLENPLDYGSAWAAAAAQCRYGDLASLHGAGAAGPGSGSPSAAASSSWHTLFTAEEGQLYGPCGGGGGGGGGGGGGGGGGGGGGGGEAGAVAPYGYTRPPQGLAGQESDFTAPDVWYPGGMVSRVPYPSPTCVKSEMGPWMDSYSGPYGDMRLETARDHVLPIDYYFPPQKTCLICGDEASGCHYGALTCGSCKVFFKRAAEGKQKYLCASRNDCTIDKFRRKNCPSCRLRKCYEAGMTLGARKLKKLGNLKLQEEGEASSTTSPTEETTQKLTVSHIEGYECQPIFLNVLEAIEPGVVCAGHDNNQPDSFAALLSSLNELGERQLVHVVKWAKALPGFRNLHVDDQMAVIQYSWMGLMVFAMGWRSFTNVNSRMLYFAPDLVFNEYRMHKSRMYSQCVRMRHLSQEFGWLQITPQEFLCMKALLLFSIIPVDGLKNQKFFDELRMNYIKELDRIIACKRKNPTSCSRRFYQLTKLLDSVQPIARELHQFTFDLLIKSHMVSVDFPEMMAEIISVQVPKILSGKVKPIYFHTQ
Progesterone receptor (Homo sapiens), sequence (P06401 whole entry, looked up): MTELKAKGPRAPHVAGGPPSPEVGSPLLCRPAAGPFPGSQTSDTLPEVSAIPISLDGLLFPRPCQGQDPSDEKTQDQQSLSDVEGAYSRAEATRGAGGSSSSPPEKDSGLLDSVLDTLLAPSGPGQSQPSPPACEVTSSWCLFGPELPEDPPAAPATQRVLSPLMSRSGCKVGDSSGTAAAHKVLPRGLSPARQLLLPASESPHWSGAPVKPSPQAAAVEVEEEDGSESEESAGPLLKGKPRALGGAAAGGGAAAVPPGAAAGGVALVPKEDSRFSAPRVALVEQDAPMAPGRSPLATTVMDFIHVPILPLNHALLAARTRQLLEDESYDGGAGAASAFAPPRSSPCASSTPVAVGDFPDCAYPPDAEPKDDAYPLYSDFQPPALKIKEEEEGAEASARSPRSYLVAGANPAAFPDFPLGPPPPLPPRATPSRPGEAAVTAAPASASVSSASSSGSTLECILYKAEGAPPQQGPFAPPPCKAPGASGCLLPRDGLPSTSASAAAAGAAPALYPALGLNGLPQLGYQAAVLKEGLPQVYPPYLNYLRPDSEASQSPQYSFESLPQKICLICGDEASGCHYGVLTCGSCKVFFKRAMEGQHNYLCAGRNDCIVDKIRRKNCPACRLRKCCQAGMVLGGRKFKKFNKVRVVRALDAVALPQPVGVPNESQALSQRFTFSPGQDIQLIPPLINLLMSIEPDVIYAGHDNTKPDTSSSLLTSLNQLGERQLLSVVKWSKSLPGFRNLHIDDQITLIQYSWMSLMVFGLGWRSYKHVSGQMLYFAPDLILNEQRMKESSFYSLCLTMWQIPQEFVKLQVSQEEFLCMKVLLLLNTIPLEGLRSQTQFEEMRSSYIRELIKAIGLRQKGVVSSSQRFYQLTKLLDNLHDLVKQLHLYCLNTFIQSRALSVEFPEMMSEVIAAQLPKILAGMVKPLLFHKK
Estrogen receptor (Homo sapiens), sequence (P03372 whole entry, looked up): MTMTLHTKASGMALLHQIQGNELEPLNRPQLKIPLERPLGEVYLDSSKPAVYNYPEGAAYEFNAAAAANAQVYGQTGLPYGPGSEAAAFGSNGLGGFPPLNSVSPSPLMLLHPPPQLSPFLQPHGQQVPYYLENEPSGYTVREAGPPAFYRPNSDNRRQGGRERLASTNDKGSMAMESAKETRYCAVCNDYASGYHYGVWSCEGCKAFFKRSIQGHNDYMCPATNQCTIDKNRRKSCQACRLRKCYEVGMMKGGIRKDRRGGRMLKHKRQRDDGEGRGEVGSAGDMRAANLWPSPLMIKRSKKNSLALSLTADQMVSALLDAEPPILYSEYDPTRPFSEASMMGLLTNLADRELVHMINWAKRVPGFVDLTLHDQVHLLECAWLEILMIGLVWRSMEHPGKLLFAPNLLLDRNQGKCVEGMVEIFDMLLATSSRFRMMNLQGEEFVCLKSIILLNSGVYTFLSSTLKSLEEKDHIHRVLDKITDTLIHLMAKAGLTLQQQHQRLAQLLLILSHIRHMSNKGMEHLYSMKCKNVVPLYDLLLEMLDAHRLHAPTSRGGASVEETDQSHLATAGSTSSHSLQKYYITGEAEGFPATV

COc1ccc(N)cc1N
inactive: [1] | [4] | [5] | [6] | [7] | [10] | [11]
active: [2] 7.08 µM and 13.1 µM | [3] 63.1 µM | [8] 7.14 µM and 21 µM | [9] 7.14 µM and 11.8 µM | [12] 50.1 µM

CCOC(=O)c1ccccc1S(=O)(=O)NC(=O)Nc1nc(Cl)cc(OC)n1
inactive: [1] | [13] | [14] | [15] | [16] | [17] | [3] | [4] | [6] | [8] | [9] | [18] | [12]

CC(=O)C(Cl)(Cl)Cl
active: [1] 20.9 µM | [3] 18.7 µM | [12] 8.34 µM
inactive: [13] | [14] | [15] | [16] | [6] | [8] | [9] | [18] | [10] | [11]

CC[C@H]1C[C@@H]2C[C@H]3c4[nH]c5ccc(OC)cc5c4CCN(C2)[C@@H]13
active: [12] 47.7 µM
inactive: [2] | [13] | [14] | [15] | [4] | [8] | [10] | [11]

[Hg+2].[I-].[I-]
active: [2] 5.45 µM | [17] 43.3 µM | [3] 61.1 µM | [6] 6.11 µM | [7] 5.45 µM | [8] 49 µM | [9] 54.9 µM | [12] 48.6 µM
inactive: [15]

ClC1=C(Cl)[C@]2(Cl)[C@@H]3[C@@H]4C[C@@H]([C@H]5O[C@@H]45)[C@@H]3[C@@]1(Cl)C2(Cl)Cl
inactive: [15] | [16] | [3]

O=[N+]([O-])O.O=[N+]([O-])O.[Cd]
inactive: [1] | [16] | [17] | [8]
active: [14] 54.5 µM | [6] 3.06 µM | [7] 4.86 µM | [12] 5.45 µM

Clc1ccc(CO/N=C(\Cn2ccnc2)c2ccc(Cl)cc2Cl)c(Cl)c1
inactive: [16] | [8] | [9] | [10] | [11]
active: [2] 29.8 µM | [14] 29.8 µM | [17] 26.6 µM | [6] 21.1 µM | [7] 15 µM

c1ccc2cc3c(cc2c1)-c1cccc2cccc-3c12
inactive: [2] | [13] | [14] | [15] | [16] | [17] | [6] | [7] | [8] | [9] | [12]

Nc1ccc(Sc2ccc(N)cc2)cc1
inactive: [1] | [15] | [16] | [17] | [3] | [9] | [18] | [10] | [11]

O=C(O)COc1nc(Cl)c(Cl)cc1Cl
active: [7] 27.9 µM
inactive: [1] | [14] | [15] | [16] | [3] | [8] | [10] | [11] | [12]

O=c1ssc(Cl)c1Cl
active: [1] 68.6 µM
inactive: [15] | [3] | [6] | [7] | [18] | [12]

Nc1ccc([N+](=O)[O-])cc1Cl
active: [3] 54.5 µM | [5] 54.5 µM
inactive: [2] | [13] | [14] | [15] | [16] | [17] | [4] | [6] | [8] | [9] | [18]

CCCCN(CCCC)C(=S)[S-].CCCCN(CCCC)C(=S)[S-].[Zn+2]
inactive: [15] | [8] | [9]
active: [2] 13.7 µM | [14] 30.6 µM | [3] 24.3 µM | [5] 12.2 µM | [6] 43.2 µM | [12] 13.7 µM

Clc1ccc(CSC(Cn2ccnc2)c2ccc(Cl)cc2Cl)cc1 (configuration not stated)
inactive: [16] | [8] | [9] | [18] | [10] | [11]
active: [2] 13.3 µM | [14] 13.3 µM | [6] 6.68 µM

CC(C)(C)c1ccc(CSc2cnn(C(C)(C)C)c(=O)c2Cl)cc1
active: [1] 0.0433 µM | [3] 2.43 µM | [12] 0.122 µM
inactive: [14] | [15] | [16] | [4] | [6] | [8] | [9] | [18] | [10] | [11]

Clc1ccc(CCC(Cn2ccnc2)Sc2c(Cl)cccc2Cl)cc1 (configuration not stated)
active: [2] 29.8 µM | [14] 33.5 µM | [6] 11.9 µM | [7] 21.1 µM
inactive: [16] | [17] | [3] | [8] | [9]
